Potency and affinity values are given separately. Active and inactive are the calls of the source.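 Rule for the calls: active = signal-lowering compounds whose fitted half-maximal concentration is at or below twice the top tested dose in every run; inconclusive = runs disagree, flat 30 to 70% inhibition, or poor curve fit; inactive = the rest.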
These compounds were tested against Protein S100-A4 (Homo sapiens) (UniProt P26447) (assay: human S100A4 peptide interaction inhibition curves – biochemical, fluorescence polarization, cherry-picked hits, dose response (AID 687001)). Conditions: FP, S100A4/TAMRA-myosin IIA peptide binding; series mostly up to 11 µM.
Chain of Protein S100-A4 (Homo sapiens) (P26447 whole entry, looked up): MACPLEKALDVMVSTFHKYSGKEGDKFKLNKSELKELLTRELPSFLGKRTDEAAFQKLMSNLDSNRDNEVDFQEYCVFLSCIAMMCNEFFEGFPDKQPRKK

outcome, inactive:
O=C(NCCCN1CCC(Cc2ccccc2)CC1)C1CCC(=O)N1C1CCCC1 (stereo unspecified)
COc1cc(S(=O)(=O)NCc2ccccn2)ccc1Cl
CN1CCN(C(CNC(=O)C(=O)Nc2ccc3c(c2)OCO3)c2ccc(F)cc2)CC1 (stereo unspecified)
O=C(O)c1cccc(C(=O)O)c1S(=O)Cc1ccccc1 (stereo unspecified)
CCC(=O)N1C[C@H](C)[C@@H](OC)CN(C)C(=O)c2ccc(NC(=O)Nc3ccccc3)cc2OC[C@H]1C
CN(C(=O)c1ccc(Br)o1)C1CCCCC1
C[C@H]1CN([C@@H](C)CO)C(=O)CCCn2nncc2CO[C@H]1CN(C)S(=O)(=O)c1ccc2c(c1)OCCCO2
COc1ccc(NC(=O)c2ccccc2OCc2c(C)noc2C)cc1OC
CC(C)CC#Cc1ccc([C@@H]2[C@H](CO)N3C(=O)CN(C(=O)c4ccccn4)C[C@@H]23)cc1
CCOc1ccc(N2CC(C(=O)NNC(=O)c3ccc(Br)cc3)CC2=O)cc1 (stereo unspecified)
CCCN1[C@H](C(=O)N2CCCCC2)[C@@H](CO)[C@@H]2Cn3c(ccc(-c4ccccc4F)c3=O)[C@@H]21
CC(NC(=O)Nc1ccc(F)cc1)c1ccc2c(c1)OCO2 (stereo unspecified)
Cc1ccc(C(=O)NC2CC(=O)N(c3ccc4c(c3)OCCO4)C2)cc1[N+](=O)[O-] (stereo unspecified)
COC(=O)c1ccc(Oc2nc(SC)nc(N(C)C)n2)cc1
CCOCCn1ccc2c(OCC(=O)Nc3ccccc3OC)cccc2c1=O
CCC(c1nc2ccccc2[nH]1)n1c(-c2cnccn2)nc2ccccc21 (stereo unspecified)

Reference: PubChem BioAssay AID687001 (Broad Institute, 2013)
